Test results published in the supplement of paper PMC8728848.
The sample as a whole holds a higher share of the strongest signals than the screen did.

Key:
Assay in all cases: glycan array binding signal (z-score within array); higher = stronger binding
Conditions in all cases: glycan notation: IUPAC condensed, linker removed
Glc(b1-4)Glc = target: Glc(b1-4)Glc
Summary of the method: (§1)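 Glycan array data came from 3228 arrays in the Consortium for Functional Glycomics database, and only arrays with an available protein sequence were kept. Glycan names were put into IUPAC-condensed notation, and columns mapping to the same glycan were averaged. The binding signal is a within-array Z-score, averaged across arrays of one protein sequence run at different concentrations or buffers and across linkers. A negative Z-score can be read as non-binding.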

[1] = target: GlcNAc(a1-3)Gal(b1-4)GlcNAc
Summary of the method: as §1

[2] = target: GlcNAc(a1-4)Gal(b1-4)GlcNAc(b1-3)Gal(b1-4)[Fuc(a1-3)]GlcNAc(b1-3)Gal(b1-4)[Fuc(a1-3)]GlcNAc
Summary of the method: as §1

[3] = target: GlcNAc(a1-6)Gal(b1-4)GlcNAc
Summary of the method: as §1

[4] = target: GlcNAc(b1-3)Gal(b1-4)GlcNAc(b1-2)[GlcNAc(b1-3)Gal(b1-4)GlcNAc(b1-6)]Man(a1-6)[GlcNAc(b1-3)Gal(b1-4)GlcNAc(b1-2)Man(a1-3)]Man(b1-4)GlcNAc(b1-4)GlcNAc
Summary of the method: as §1

[5] = target: GlcNAc(b1-3)Gal(b1-4)GlcNAc(b1-3)Gal(b1-4)GlcNAc(b1-2)Man(a1-3)[GlcNAc(b1-3)Gal(b1-4)GlcNAc(b1-3)Gal(b1-4)GlcNAc(b1-2)Man(a1-6)]Man(b1-4)GlcNAc(b1-4)[Fuc(a1-6)]GlcNAc
Summary of the method: as §1

[6] = target: GlcNAc(b1-3)Gal(b1-4)GlcNAc(b1-3)[GlcNAc(b1-3)Gal(b1-4)GlcNAc(b1-3)]GalNAc
Summary of the method: as §1

[7] = target: GlcNAc6S(b1-3)Gal(b1-4)GlcNAc
Summary of the method: as §1

Man(a1-2)Man(a1-3)Man = target: Man(a1-2)Man(a1-3)Man
Summary of the method: as §1

[8] = target: Man(a1-2)Man(a1-6)[Man(a1-3)]Man(a1-6)[Man(a1-2)Man(a1-2)Man(a1-3)]Man
Summary of the method: as §1

[9] = target: Man(a1-3)[Man(a1-6)]Man(a1-6)[Man(a1-3)]Man
Summary of the method: as §1

MurNAc(b1-4)GlcNAc = target: MurNAc(b1-4)GlcNAc
Summary of the method: as §1

[10] = target: Neu5Ac(a2-3)Gal(b1-3)GalNAc(b1-3)Gal(b1-4)GlcNAc
Summary of the method: as §1

[11] = target: Neu5Ac(a2-3)Gal(b1-3)GlcNAc(b1-2)Man(a1-3)[Neu5Ac(a2-3)Gal(b1-3)GlcNAc(b1-2)Man(a1-6)]Man(b1-4)GlcNAc(b1-4)GlcNAc
Summary of the method: as §1

[12] = target: Neu5Ac(a2-3)Gal(b1-3)[GlcNAc(b1-6)]GalNAc
Summary of the method: as §1

[13] = target: Neu5Ac(a2-3)Gal(b1-4)GlcNAc(b1-2)Man(a1-3)[GlcNAc(b1-4)][Neu5Ac(a2-3)Gal(b1-4)GlcNAc(b1-2)Man(a1-6)]Man(b1-4)GlcNAc(b1-4)GlcNAc
Summary of the method: as §1

[14] = target: Neu5Ac(a2-3)Gal(b1-4)GlcNAc(b1-2)Man(a1-3)[Neu5Ac(a2-3)Gal(b1-4)GlcNAc(b1-2)Man(a1-6)]Man(b1-4)GlcNAc(b1-4)[Fuc(a1-6)]GlcNAc
Summary of the method: as §1

[15] = target: Neu5Ac(a2-3)Gal(b1-4)GlcNAc(b1-3)[Neu5Ac(a2-3)Gal(b1-4)GlcNAc(b1-6)]GalNAc
Summary of the method: as §1

[16] = target: Neu5Ac(a2-3)Gal(b1-4)GlcNAc(b1-6)[Gal(b1-3)]GalNAc
Summary of the method: as §1

[17] = target: Neu5Ac(a2-3)Gal(b1-4)[Fuc(a1-3)]GlcNAc(b1-3)Gal
Summary of the method: as §1

[18] = target: Neu5Ac(a2-3)Gal(b1-4)[Fuc(a1-3)]GlcNAc(b1-6)[Neu5Ac(a2-3)Gal(b1-3)]GalNAc
Summary of the method: as §1

[19] = target: Neu5Ac(a2-3)Gal6S(b1-4)[Fuc(a1-3)]GlcNAc
Summary of the method: as §1

Neu5Ac(a2-3)GalNAc = target: Neu5Ac(a2-3)GalNAc
Summary of the method: as §1

[20] = target: Neu5Ac(a2-6)Gal(b1-4)GlcNAc(b1-2)Man(a1-6)[GlcNAc(b1-2)Man(a1-3)]Man(b1-4)GlcNAc(b1-4)GlcNAc
Summary of the method: as §1

[21] = target: Neu5Ac(a2-6)GlcNAc(b1-4)GlcNAc
Summary of the method: as §1

[22] = target: Neu5Ac(a2-8)Neu5Ac(a2-8)Neu5Ac
Summary of the method: as §1

[23] = target: Neu5Gc(a2-3)Gal(b1-4)GlcNAc
Summary of the method: as §1

B1: GST Gap3 (Streptococcus parasanguinis) (protein)
chain: MTKQLISEIYWNEIRKGENYLYGSQIKFQEDLVNFYNPQLASGKPIVTFKSRTNYQGDRHSPDLPILIQGNRYLLEYQIDAVPANSFFLQLDFFNRQAEQIESIVLRNSGESFIFPKDTFTYTLTLMSAGCQSVTYQKFMIYDINDEEKKNHIVENRYLRELLPKDLDLVKNLIEYI
glycan array binding signal (z-score) (Glc(b1-4)Glc): -0.381
glycan array binding signal (z-score) [1]: -0.406
glycan array binding signal (z-score) [2]: 2.24
glycan array binding signal (z-score) [3]: 0.544
glycan array binding signal (z-score) [4]: 3.45
glycan array binding signal (z-score) [5]: 0.269
glycan array binding signal (z-score) [6]: -0.518
glycan array binding signal (z-score) [7]: -0.145
glycan array binding signal (z-score) (Man(a1-2)Man(a1-3)Man): -0.273
glycan array binding signal (z-score) [8]: -0.335
glycan array binding signal (z-score) [9]: -0.516
glycan array binding signal (z-score) (MurNAc(b1-4)GlcNAc): -0.582
glycan array binding signal (z-score) [10]: -0.123
glycan array binding signal (z-score) [11]: -0.211
glycan array binding signal (z-score) [12]: -0.638
glycan array binding signal (z-score) [13]: -0.195
glycan array binding signal (z-score) [14]: 2.2
glycan array binding signal (z-score) [15]: -0.511
glycan array binding signal (z-score) [16]: -0.323
glycan array binding signal (z-score) [17]: -0.462
glycan array binding signal (z-score) [18]: 3.62
glycan array binding signal (z-score) [19]: 0.06
glycan array binding signal (z-score) (Neu5Ac(a2-3)GalNAc): -0.101
glycan array binding signal (z-score) [20]: -0.269
glycan array binding signal (z-score) [21]: -0.465
glycan array binding signal (z-score) [22]: 0.585
glycan array binding signal (z-score) [23]: -0.209
